Screening data from PubChem.
Pf growth 48h: P. falciparum growth inhibition at 48 hours (one generation). 5.9% of 310,000 active. Potency, µM (doses to about 28.7 µM), hits mostly inhibitors. P. falciparum luciferase growth in erythrocytes, 48 h
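Growth was read as firefly luciferase luminescence after a 48 h, 37 C, 5% CO2 exposure of compounds to reporter-bearing P. falciparum cultures (0.1% parasitemia, 2% hematocrit final) in Albumax-supplemented RPMI 1640.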
VACV mCherry inh: inhibitors of vaccinia virus infection (mCherry reporter signal) | Vaccinia virus mCherry reporter infection, fluorescence | Potency, µM (top dose mostly 36.5 µM), hits mostly inhibitors | 0.63% of 310,000 active; calls by dose curve; tested in A549 cells; note: nearly all actives have a fitted effect of over 35% in size
HCV inhibitor: inhibitors of hepatitis C virus infection | AID 651820 | 3.4% of 340,000 active | Potency, µM (doses to about 41.8 µM), most hits filed as inhibitors | Huh7.5.1 HCVcc-Cre infection, luciferase reporter, 44 h
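Antiviral activity was scored by luciferase reporter output from cells infected with HCVcc-Cre (~0.5 moi) in presence of compound, 44 h infection period, cells seeded 1,000/well 4 h prior.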
NS1 inh: influenza NS1 inhibition; Potency, µM (series often up to 46.1 µM); 0.4% of 270,000 active; AID 2326; calls by dose curve; note: actives are rising curves; nearly all actives have a fitted effect of over 50% in size
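Read-out: OD600 growth recovery of NS1-expressing budding yeast. Cells grown overnight at 30C in -URA glucose medium, washed, resuspended and diluted 1:100 in 2% galactose assay medium, pH 6.0. Same strain lacking NS1 served as positive control.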
Pf growth 96h: P. falciparum growth inhibition at 96 hour, primary screen for plastid delayed-death inhibitors. P. falciparum luciferase reporter growth, 96 h. Potency, µM (titrated, usually from 28.7 µM), most hits filed as inhibitors. 6.9% of 320,000 active. AID 504834
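96 h incubation, 37 C, 5% CO2, of luciferase-reporter P. falciparum-infected RBCs (2% hematocrit, 0.05% parasitemia final) with test compounds; endpoint luminescence.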
VACV Venus inh: inhibitors of vaccinia virus (Venus reporter); 0.46% of 330,000 active; Potency, µM (series often up to 36.5 µM), hits mostly inhibitors; Vaccinia virus Venus reporter expression, fluorescence; calls by dose curve; tested in A549 cells; note: nearly all actives have a fitted effect of over 30% in size
Each line names hits and unclear results; the compound was inactive in the other large screens; ! = not active in a repeat. Shown are actives, neighbours in structure and some others; about 11% of the full set was active somewhere. Unless noted, calls come from the whole dose curve; as a rule, active = well fitted inhibition curve with a large enough effect; inconclusive = small, poorly fitted or top-dose-only effect, or another doubt; inactive = no such curve, though single readings can be large or run the other way.

Cc1cccc(N(Cc2cc(=O)[nH]c3ccccc23)C(=O)CCl)c1	Pf growth 48h inconclusive, VACV mCherry inh inconclusive, HCV inhibitor inconclusive, Pf growth 96h inconclusive, VACV Venus inh 13µM
CC1Cc2ccccc2N1CC(=O)Nc1ccc2c(c1)OCCCO2 (configuration not stated)	Pf growth 48h inconclusive, Pf growth 96h 11.7µM (no result: VACV mCherry inh, NS1 inh, VACV Venus inh)
Cc1cc(C)c2cccnc2c1O	none (no result: Pf growth 48h, HCV inhibitor, NS1 inh, Pf growth 96h)
CC1(C)C=Cc2cc3ccc(=O)oc3cc2O1	Pf growth 96h inconclusive
CCOC(=O)c1nc(Nc2ccc(Cl)cc2)c2c(C)noc2n1	none (no result: Pf growth 48h, HCV inhibitor, NS1 inh, Pf growth 96h)
CC1C(=O)C(C)C(c2ccc(Cl)cc2)NC1c1ccc(Cl)cc1 (configuration not stated)	none (no result: Pf growth 48h, NS1 inh, Pf growth 96h)
O=C(CSc1nnc(CNC(=O)c2cccs2)o1)Nc1ccc(Br)cc1	Pf growth 96h 13µM
CCOc1ccccc1N1CCN(C(=O)C(F)(F)F)CC1	none (no result: Pf growth 48h, VACV mCherry inh)
CCC(CO)Oc1cc(NCc2ccccc2F)c2ncn(C(C)C)c2c1 (configuration not stated)	Pf growth 48h 5.2µM, HCV inhibitor inconclusive, Pf growth 96h 4.7µM (no result: NS1 inh)
Cc1ccc(C)c(N2CCN(c3ncnc4c3cnn4-c3ccccc3)CC2)c1	none (no result: Pf growth 48h)
S=c1[nH]nc(-c2ccc3ccccc3n2)n1-c1ccc(Cl)cc1	Pf growth 96h 0.59µM
CC1Cc2cc(S(=O)(=O)CCC(=O)N3CCN(c4ccccc4)CC3)ccc2N1C(=O)C1CC1 (configuration not stated)	HCV inhibitor inconclusive, Pf growth 96h 9.3µM (no result: VACV mCherry inh, VACV Venus inh)
CCOP(=O)(c1ccc(N(C)C)cc1)C(O)c1ccccc1 (configuration not stated)	Pf growth 48h 12µM (no result: VACV mCherry inh, Pf growth 96h, VACV Venus inh)
CCOC(=O)N1CCN(CC(O)COc2ccc(CC)cc2)CC1 (configuration not stated)	none (no result: VACV mCherry inh, VACV Venus inh)
Cc1ccc2c(c1)S/C(=C\c1cccc[n+]1C)N2CCO	Pf growth 48h 3.3µM, HCV inhibitor inconclusive (no result: VACV mCherry inh, VACV Venus inh)
O=C(COC(=O)c1n[nH]c2ccccc12)Nc1cccc(S(=O)(=O)N2CCOCC2)c1	Pf growth 48h inconclusive, Pf growth 96h inconclusive (no result: NS1 inh)
Cn1cccc1C(=O)OCC(=O)c1c[nH]c2ccccc12	none (no result: Pf growth 48h, NS1 inh, Pf growth 96h)
Cc1cc(C)cc(-c2nnc(SCC(=O)N3CCN(C(=O)c4ccco4)CC3)o2)c1	Pf growth 48h inconclusive, VACV mCherry inh 8.91µM, HCV inhibitor inconclusive, Pf growth 96h 11.7µM, VACV Venus inh inconclusive
C[n+]1ccccc1/C=C1\Sc2ccccc2N1CCO	Pf growth 48h inconclusive, HCV inhibitor inconclusive, Pf growth 96h 2.1µM
NC(=NCCCCCCN=C(N)/N=C(\N)Nc1ccc(Cl)cc1)/N=C(\N)Nc1ccc(Cl)cc1	Pf growth 48h 0.33µM, VACV mCherry inh inconclusive, HCV inhibitor inconclusive, Pf growth 96h inconclusive, VACV Venus inh 10µM!
Cc1ccc(-c2csc(N(CC3CCCO3)C(=O)c3ccco3)n2)cc1 (configuration not stated)	Pf growth 48h inconclusive, HCV inhibitor inconclusive, Pf growth 96h inconclusive (no result: VACV mCherry inh, VACV Venus inh)
COC(=O)Nc1ncc(CN2CCC(c3ccccc3)CC2)s1	VACV Venus inh inconclusive
Cc1ccc2c(c1)NC(=O)C(CC(=O)NCCCN1CCCC1=O)O2 (configuration not stated)	Pf growth 96h inconclusive (no result: Pf growth 48h)
Cc1cc(C)c(NC(=O)CN2C(=O)c3cccnc3Sc3ccccc32)c(C)c1	none (no result: Pf growth 48h, HCV inhibitor, NS1 inh, Pf growth 96h)
CCN1C(=O)[C@@H]2[C@@H](c3ccc(-c4ccc(OC)cc4)cc3)N3CCCC[C@@]3(C(=O)OC)[C@@H]2C1=O	Pf growth 48h 10µM, HCV inhibitor 3.2µM, Pf growth 96h 5.2µM (no result: NS1 inh)
Cc1ccc(N2CCN(C(=O)Cc3c(C(=O)O)c(C)cn3C)CC2)c(C)c1	none (no result: Pf growth 48h, HCV inhibitor, NS1 inh, Pf growth 96h)
CC(C)c1nc(N2CCN(C(=O)c3ccco3)CC2)c2c3c(sc2n1)CCCC3	Pf growth 48h 10µM, HCV inhibitor 22µM
O=C(CSc1nc2ccsc2c(=O)n1-c1ccc(Br)cc1)NCc1ccc(Cl)cc1	none (no result: Pf growth 48h, HCV inhibitor, NS1 inh, Pf growth 96h)
